# High-throughput results deposited in PubChem BioAssay by National Center for Advancing Translational Sciences (NCATS).
# SMN2 splice enh = SMN2 splice variant enhancement; HEK293 SMN2-luciferase splicing reporter, luminescence, 30-36 h; Potency, µM (top dose mostly 46.1 µM), most hits filed as activators; 210,000 tested, 2.8% active; also: nearly all actives have a fitted effect of over 55% in size
#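 qHTS luciferase splicing reporter: luminescence rises when SMN2 exon 7 is included in transfected HEK293 cells. Compound exposure lasted 30-36 h at 37C, with 4.5 mM final sodium butyrate as control, followed by a ONE-Glo read.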
# ELG1 repair inh = inhibitors of ELG1-dependent DNA repair in HEK293T cells | HEK293T ELG1-luciferase reporter, luminescence, 16 h; DNA damage induced by 5-fluorouridine | Potency, µM (series often up to 46.1 µM), usual class: inhibitors | 330,000 tested, 2.3% active; also: nearly all actives have a fitted effect of over 55% in size
#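 Step one: seed 2,000 cells per well. Step two: pin-transfer compound or DMSO alongside 5-fluorouridine. Step three: incubate 16 hr, 37 °C, 5% CO2. Step four: add ONE-Glo, wait 30 min, read luminescence.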
# Rab9 promoter act = activators of Rab9 promoter. Huh7 Rab9 promoter-luciferase reporter, luminescence, 24 h. Potency, µM (highest dose often 9.22 µM), actives largely listed as activators. AID 485297. 320,000 tested, 2.8% active; also: nearly all actives have a fitted effect of over 60% in size
#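 Stable Rab9-luc Huh7, 1500 cells/well, 2 h settle; cmpd in DMSO, 24 h, 37 °C/5% CO2; luciferase reagent 10 min RT; luminescence.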
# FLuc counter = firefly luciferase modulation, counter-screen for miR-21 project | P08659 | purified FLuc, Km substrates, luminescence inhibition | Potency, µM (top dose mostly 57.5 µM), usual class: inhibitors | 360,000 tested, 6.9% active | AID 588342; also: nearly all actives have a fitted effect of over 55% in size
# Target sequence (P08659 whole entry, looked up): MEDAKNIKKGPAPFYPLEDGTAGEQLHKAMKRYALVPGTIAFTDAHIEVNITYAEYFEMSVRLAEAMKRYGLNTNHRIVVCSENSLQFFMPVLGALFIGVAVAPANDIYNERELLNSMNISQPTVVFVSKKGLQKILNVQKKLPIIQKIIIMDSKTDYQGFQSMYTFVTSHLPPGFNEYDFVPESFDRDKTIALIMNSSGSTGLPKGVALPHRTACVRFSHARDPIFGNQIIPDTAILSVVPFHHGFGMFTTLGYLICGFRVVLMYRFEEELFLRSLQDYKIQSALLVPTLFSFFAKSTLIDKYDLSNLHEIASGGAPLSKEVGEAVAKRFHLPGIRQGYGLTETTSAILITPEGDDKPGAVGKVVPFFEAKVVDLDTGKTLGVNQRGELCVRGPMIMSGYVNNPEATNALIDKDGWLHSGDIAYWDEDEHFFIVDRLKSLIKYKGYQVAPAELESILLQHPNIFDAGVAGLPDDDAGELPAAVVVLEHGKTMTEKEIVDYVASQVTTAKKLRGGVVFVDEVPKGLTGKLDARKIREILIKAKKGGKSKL
#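 Biochemical qHTS of compounds, final roughly 60 µM downward over six points, against 10 nM purified firefly luciferase using Km concentrations of substrates (10 uM D-luciferin, 10 uM ATP) in Tris acetate pH 7.5 buffer; luminescence output.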
# ELG1 genotoxic = induces genotoxicity in HEK293T cells with luciferase-tagged ELG1; HEK293T ELG1-luciferase reporter, luminescence, 16 h; Potency, µM (top dose mostly 46 µM), hits mostly activators; 330,000 tested, 1.3% active; AID 504466; also: nearly all actives have a fitted effect of over 60% in size
#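 Genotoxicity was scored as increased ELG1-luciferase reporter signal, measured by ONE-Glo luminescence (30 min, room temperature). Compound or vehicle exposure of the HEK293T reporter cells lasted 16 hr at 37°C.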
# NPC1 prom act = activators of NPC1 promoter; Huh7 NPC1 promoter luciferase reporter, 24 h; Potency, µM (titrated, usually from 9.22 µM), actives largely listed as activators; 320,000 tested, 2.4% active; AID 485313; also: nearly all actives have a fitted effect of over 60% in size
#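 Luminescence from an NPC1 promoter-driven luciferase reporter in stably transfected Huh7 cells was measured after 24 h compound treatment at 37 °C, followed by 10 min ambient incubation with luciferase detection reagent.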
# A number is an active result; 0 = inactive; ? = inconclusive; - = no result shown; [ ] = another dose, or the depositor's remark. The list is not random: actives were taken first. Their share in the collection is about 9.2%. Calls follow the shape of the dose curve; as a rule, active = well fitted curve in the direction sought with a large enough effect; inconclusive = small, poorly fitted or top-dose-only effect, or another doubt; inactive = no such curve, though single readings can be large; an effect the other way counts as inactive or inconclusive.
SMILES,SMN2 splice enh,ELG1 repair inh,Rab9 promoter act,FLuc counter,ELG1 genotoxic,NPC1 prom act
COc1ccccc1CNCC(=O)Nc1ccc(N2CCOCC2)cc1,?,0,0,0,0,0
COc1ccc(CNC(=O)[C@H](C)NC(=O)C2CCN(C(=O)[C@@H](N)Cc3ccccc3)CC2)cc1,-,0,0,0,0,0
COC(=O)c1ccc(CSc2ncnc3c2nnn3-c2ccc(OC)cc2)o1,0,0,0,21.3µM,0,0
Cc1ccc(C)n1-c1cc([N+](=O)[O-])ccc1-n1ccnc1,-,0,0,0,0,0
O=S(=O)(c1ccccc1)c1nnn2c1nc(NC1CCCCCC1)c1sccc12,-,-,-,0,-,-
CC(=O)c1ccc(NC(=O)/C(=C\c2ccc(F)cc2)NC(=O)c2ccco2)cc1,-,0,0,0,0,0
CC(C)c1ccc(/C=N/NC(=O)c2cccc(Cl)c2)cc1,15.8µM,?,2.82µM,2.69µM,20.6µM,2.82µM
CCCCc1nc2cc(C(=O)N3CCCC(COC)C3)ccc2o1 (configuration not stated),-,?,4µM,17µM,?,4µM
Cc1ccc(-n2cc(C(=O)OCc3ccc(F)c(F)c3)c3ccccc3c2=O)cc1,-,-,-,0,-,-
COC(=O)CSc1nc(COc2ccccc2)nc2ccccc12,-,0,0,0,0,0
Fc1cccc(-c2cc3nc4c(c(NCc5ccco5)n3n2)CCCC4)c1,11.2µM,?,?,7.57µM,0,?
Cc1ccc(CONC(=O)c2ccc(C)cc2)cc1,-,?,?,13µM,?,?
Cc1ccc(NS(=O)(=O)c2cccc(C(=O)NCC3CCCO3)c2)cc1 (configuration not stated),-,0,0,0,0,0
CCCc1nnc(NC(=O)Cc2coc3cc(C)cc(C)c23)s1,0,-,-,0,-,-
CC(C)CCN1CCC(N)=NC1=O,0,0,0,0,0,0
CC(=O)N1CCN(c2ccc(NC(=O)c3ccco3)cc2Cl)CC1,-,?,0,?,?,0
CC1CCN(S(=O)(=O)c2ccc3c(c2)oc(=O)n3CC(=O)NC(C)c2ccccc2)CC1 (configuration not stated),0,-,-,0,-,-
CCc1nnc(NC(=O)C2CCCN(S(=O)(=O)c3ccc(OC)cc3)C2)s1 (configuration not stated),-,?,0,19µM,0,0
CN(c1cccc(NC(=O)CN2C(=O)c3ccccc3S2(=O)=O)c1)S(C)(=O)=O,0,0,0,27µM,0,0
Cc1ccc(S(=O)(=O)N2CCCCC2)cc1NC(=O)Cc1c[nH]c2ccccc12,0,0,0,0,0,0
Brc1ccc(C2=Nn3c(nnc3-c3n[nH]c4c3CCC4)SC2)cc1,22µM,0,0,0[2.3 µM],?,0
COc1cccc(NC(=O)CN(C)C(C)C(=O)Nc2cc([N+](=O)[O-])ccc2Cl)c1 (configuration not stated),0,0,0,0,0,0
CC(=O)c1cccc(NC(=O)c2ccco2)c1,0,0,0,0,0,0
Nc1nccnc1C(=O)N/N=C/c1ccco1,-,?,?,13.5µM,0,0
O=C(c1ccco1)N1CCN(c2nc3c(F)cc(F)cc3s2)CC1,-,-,-,23.9µM,-,-
SMILES,SMN2 splice enh,ELG1 repair inh,Rab9 promoter act,FLuc counter,ELG1 genotoxic,NPC1 prom act
O=C(CCCCCn1c(=S)[nH]c2cc3c(cc2c1=O)OCO3)N1CCN(Cc2ccccc2)CC1,0,0,0,0,0,0
Clc1cccc(-c2cc3nc4c(c(N5CCOCC5)n3n2)CCCC4)c1,0,?,0,?,0,0
Cc1nnc(SCC(=O)Nc2ccc(-c3nc4ccccc4s3)cc2)s1,1.3µM,?,0.35µM,0.27µM,2.1µM,0.79µM
CCc1ccccc1NC(=O)CCNC(=O)Cn1ccc2ccccc2c1=O,-,0,0,0,0,0
Nc1ccc(-c2nc3ccc(-c4nc5ccc(N)cc5[nH]4)cc3[nH]2)cc1,?,-,0,-,-,0
C/C(=N/NC(=O)c1ccc(C)s1)c1cccc(NC(=O)COc2ccc(Cl)cc2C)c1,0,0,0,5.4µM,0,0
COC(=O)[C@@H]1CCCN1C(=O)CCc1nnc(CCc2c[nH]c3ccccc23)o1,-,0,0,16.9µM,0,0
COCC(=O)N1CCC(Oc2ccc(C(=O)N3CCN(C)C[C@@H]3C(C)C)cc2)CC1,-,0,0,0,0,0
O=C(NOCc1ccccc1)c1ccc(Cl)cc1,-,?,0.501µM,1.2µM,?,0.708µM
COc1ccc(NC(=O)c2ccccc2-c2ccccc2C(=O)O)cc1,-,0,0,0,0,0
COc1ccc(NC(=O)c2cccs2)cc1OC,-,?,0,?,23µM,0
Cc1cccc(/C=C(\C(=O)C(=O)O)c2ccc3ccccc3n2)c1,22µM,?,2.2µM,?,15µM,2.2µM
CC(C)C(=O)NC(=S)Nc1sc2c(c1C(N)=O)CCCC2,?,?,?,9.53µM,?,?
COc1cccc(NC(=S)N(CCc2c(C)[nH]c3ccc(C)cc23)Cc2cccs2)c1,0,?,0,0,0,0
O=C(Nc1ccccc1)N1CCc2ccccc21,14µM,?,1µM,21µM,9.2µM,1.6µM
COc1ccc(N=N/C(=C\O)C(=O)c2ccco2)cc1,0,?,0,24µM,0,0
CCc1ccc(S(=O)(=O)Nc2ccc(-c3ccc4nnc(C)n4n3)cc2)s1,-,?,0,0,23µM,0
CCOc1ccccc1C(=O)N[C@H](C(=O)OCc1csc(CC(=O)Nc2ccc(C)cc2)n1)C(C)C,-,23µM,-,-,0,-
O=C(NNC(=O)c1cccc2ccccc12)c1ccccc1O,-,0,0,0,0,0
Cc1nn(C)c(Cl)c1C(=O)NC(C(=O)O)c1ccccc1 (configuration not stated),-,0,0,0,0,0
O=C(c1cc2nc(-c3ccc(F)cc3)cc(C(F)(F)F)n2n1)N1CCCCC1c1cccnc1 (configuration not stated),0,8.2µM,0,?,0,0
Cc1cc(C)n(CC(C)NC(=O)c2cc(COc3ccc(F)c(F)c3)on2)n1 (configuration not stated),-,?,0,?,0,?
O=C(C[n+]1cccc2ccccc21)c1ccc(Cl)cc1,-,0,0,0,0,0
CCCCNC(=O)c1cccc(NC(=O)c2nsc3ccccc23)c1,-,-,-,4.8µM,-,-
COc1cc(/C=N/N2CCN(c3ccccc3OC)CC2)ccc1OC(C)=O,-,?,0,19µM,0,0
COc1cccc(C(=O)Nc2cccc(C(=O)NC3=NN(c4c(Cl)cc(Cl)cc4Cl)C(=O)C3)c2)c1,0,0,0,9.5µM,0,0
COc1ccccc1N1CCN(/N=C/c2cccc(O)c2)CC1,0,?,?,13µM,?,0
COc1ccccc1NC(=O)c1nnn(-c2ccc(F)cc2)c1C,0,-,-,0,-,-
Cn1nc(C(F)(F)F)c(C#N)c1N1CCN(c2ccc(F)cc2)CC1,0,10.3µM,0,0,0,0
CCc1ccc(N2C(=O)C3C4C=CC(CC4)C3C2=O)cc1 (configuration not stated),-,?,0,4.26µM,0,0
